Source: PubChem BioAssay (NCATS)
Results filed as inconclusive are left out. A call without a number means that no potency is given here. A number with no mark means an inactive call. Activity calls are given as the source filed them. Calls follow the shape of the dose curve; as a rule, active = well fitted curve in the direction sought with a large enough effect; inconclusive = small, poorly fitted or top-dose-only effect, or another doubt; inactive = no such curve, though single readings can be large; an effect the other way counts as inactive or inconclusive.

Assay: BET inhibitor-based combinations targeting novel dependencies in MECOM-rearranged (r) AML: SET-2 cell line (AID 2202231); also: nearly all actives have a fitted effect of over 35% in size; also: potency is read from the fitted curve at half-maximal effect
Settings: SET-2 AML cells viability, CellTiter-Glo luminescence, 48 h; viability: active compounds read low, concentration not given here
Procedure, shortened: (§1)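 Viability of cells (500 per well) is scored by luminescent CellTiter-Glo at 48 hr post-dosing. Eleven-point titrations are normalized to DMSO and empty controls and reduced to AUC values.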
For `O=C1CCc2cc(OCCCCc3nnnn3C3CCCCC3)ccc2N1`, the Potency was 16.6 µM (active). Molecule `CCN(CC)CCCC(C)Nc1ccnc2cc(Cl)ccc12` (centres undefined) has a viability of 102%. `CC(C)NCC(O)c1ccc(O)c(O)c1` (centres undefined) showed a viability of 106%. Work on `CC(=O)O[C@]1(C(C)=O)CC[C@H]2[C@@H]3C=C(Cl)C4=CC(=O)[C@@H]5C[C@@H]5[C@]4(C)[C@H]3CC[C@@]21C` yielded a viability of 80.8%.

Assay: BET inhibitor-based combinations targeting novel dependencies in MECOM-rearranged (r) AML: OCI-AML3 cell line (AID 2202232); also: nearly all actives have a fitted effect of over 35% in size; also: potency is read from the fitted curve at half-maximal effect
Settings: CellTiter-Glo luminescence, 48 h; Potency: OCI-AML3 viability; series mostly up to 46 µM
Procedure, shortened: as §1
With `O=C1CCc2cc(OCCCCc3nnnn3C3CCCCC3)ccc2N1` the Potency was “inactive”. `CCN(CC)CCCC(C)Nc1ccnc2cc(Cl)ccc12` (centres undefined) gave a viability (% of control) of 92.2% [at 8.46 µM]. With `CC(C)NCC(O)c1ccc(O)c(O)c1` (centres undefined) the Potency was “inactive”. For `CC(C)c1c(C(=O)Nc2ccccc2)c(-c2ccccc2)c(-c2ccc(F)cc2)n1CC[C@@H](O)C[C@@H](O)CC(=O)O`, the Potency was 3.23 µM (active). In the case of `CC(=O)O[C@]1(C(C)=O)CC[C@H]2[C@@H]3C=C(Cl)C4=CC(=O)[C@@H]5C[C@@H]5[C@]4(C)[C@H]3CC[C@@]21C`, the Potency was “inactive”.

Assay: BET inhibitor-based combinations targeting novel dependencies in MECOM-rearranged (r) AML: HNT-34 cell line (AID 2202234); also: nearly all actives have a fitted effect of over 35% in size; also: potency is read from the fitted curve at half-maximal effect
Settings: HNT-34 AML viability, CellTiter-Glo luminescence, 48 h; series mostly up to 46 µM
Procedure, shortened: (§2)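 Using pin-tool transfer, drugs were added in 11 doses to cells (500/well), incubated 48 hr, and assessed with CellTiter-Glo. Z-AUC is a mean-centring transformation applied separately to each screened line.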
With `O=C1CCc2cc(OCCCCc3nnnn3C3CCCCC3)ccc2N1` the Potency was “inactive”. For `CCN(CC)CCCC(C)Nc1ccnc2cc(Cl)ccc12` (centres undefined), the Potency was 5.39 µM (active). In the case of `CC(C)c1c(C(=O)Nc2ccccc2)c(-c2ccccc2)c(-c2ccc(F)cc2)n1CC[C@@H](O)C[C@@H](O)CC(=O)O`, the Potency was 10.2 µM (active).

Assay: BET inhibitor-based combinations targeting novel dependencies in MECOM-rearranged (r) AML: UCSD-AML1 cell line (AID 2202235); also: nearly all actives have a fitted effect of over 40% in size; also: potency is read from the fitted curve at half-maximal effect
Settings: UCSD-AML1 AML cells viability, CellTiter-Glo, 48 h; series mostly up to 46 µM
Procedure, shortened: as §2
In the case of `Cc1ccc(-c2cc(C(F)(F)F)nn2-c2ccc(S(N)(=O)=O)cc2)cc1`, the Potency was “inactive”. With `O=C1CCc2cc(OCCCCc3nnnn3C3CCCCC3)ccc2N1` the Potency was “inactive”. For `CC(C)NCC(O)c1ccc(O)c(O)c1` (centres undefined), the Potency was “inactive”. With `CC(C)c1c(C(=O)Nc2ccccc2)c(-c2ccccc2)c(-c2ccc(F)cc2)n1CC[C@@H](O)C[C@@H](O)CC(=O)O` the Potency was 7.23 µM (active).

Assay: BET inhibitor-based combinations targeting novel dependencies in MECOM-rearranged (r) AML: AML-191 cell line (AID 2202236; also: nearly all actives have a fitted effect of over 35% in size)
Settings: AML-191 viability, CellTiter-Glo luminescence, 48 h; series mostly up to 46 µM
Procedure, shortened: as §1
In the case of `O=C1CCc2cc(OCCCCc3nnnn3C3CCCCC3)ccc2N1`, the Potency was “inactive”. With `CCN(CC)CCCC(C)Nc1ccnc2cc(Cl)ccc12` (centres undefined) the viability (% of control) was 95.1% [at 8.46 µM]. For `CC(C)NCC(O)c1ccc(O)c(O)c1` (centres undefined), the Potency was “inactive”.

Assay: BET inhibitor-based combinations targeting novel dependencies in MECOM-rearranged (r) AML: AML-194 cell line (AID 2202237; also: nearly all actives have a fitted effect of over 40% in size; also: potency is read from the fitted curve at half-maximal effect)
Settings: AML-194 (MECOM-r AML) viability, CellTiter-Glo, 48 h; series mostly up to 46 µM
Procedure, shortened: as §1
With `Cc1ccc(-c2cc(C(F)(F)F)nn2-c2ccc(S(N)(=O)=O)cc2)cc1` the Potency was “inactive”. In the case of `CCN(CC)CCCC(C)Nc1ccnc2cc(Cl)ccc12` (centres undefined), the viability (% of control) was 111% [at 8.46 µM]. For `CC(C)NCC(O)c1ccc(O)c(O)c1` (centres undefined), the Potency was “inactive”. With `CC(C)c1c(C(=O)Nc2ccccc2)c(-c2ccccc2)c(-c2ccc(F)cc2)n1CC[C@@H](O)C[C@@H](O)CC(=O)O` the Potency was 12.9 µM (active). With `CC(=O)O[C@]1(C(C)=O)CC[C@H]2[C@@H]3C=C(Cl)C4=CC(=O)[C@@H]5C[C@@H]5[C@]4(C)[C@H]3CC[C@@]21C` the Potency was “inactive”.
